Hits are enriched below; roughly 3.7% of the tested compounds scored in any of these assays.
ERb SRC1 inh = ER-beta (human) coactivator binding inhibition; Q92731; 1.3% of 86,000 active; TR-FRET ER-beta LBD / SRC1-Cy5 peptide binding; receptor agonist-loaded with 1 µM estradiol; inhibition, % at 25.6 µM;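 active = compounds whose percent inhibition of the receptor-coactivator binding signal exceeds about 50% in the single-dose screen, limit read from the data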
Target sequence (Q92731 whole entry, looked up, the tested form may be a part): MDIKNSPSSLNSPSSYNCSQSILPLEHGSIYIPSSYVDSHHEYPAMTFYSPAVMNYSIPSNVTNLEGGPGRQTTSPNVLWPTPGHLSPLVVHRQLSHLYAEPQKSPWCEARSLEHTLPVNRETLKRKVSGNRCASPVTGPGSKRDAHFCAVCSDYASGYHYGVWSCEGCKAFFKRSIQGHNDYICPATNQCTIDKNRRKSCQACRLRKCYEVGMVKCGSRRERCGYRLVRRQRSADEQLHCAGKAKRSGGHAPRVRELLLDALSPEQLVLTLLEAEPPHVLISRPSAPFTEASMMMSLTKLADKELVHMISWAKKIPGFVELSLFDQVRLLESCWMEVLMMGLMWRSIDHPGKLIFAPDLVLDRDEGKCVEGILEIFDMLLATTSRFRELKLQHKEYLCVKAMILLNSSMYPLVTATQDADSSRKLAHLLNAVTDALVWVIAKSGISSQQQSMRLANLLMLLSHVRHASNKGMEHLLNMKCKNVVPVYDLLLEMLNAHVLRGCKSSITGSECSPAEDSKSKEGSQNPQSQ
ERa SRC1 pot = enhances coactivator binding to human estrogen receptor alpha | TR-FRET ERalpha-LBD/SRC-Cy5 coactivator binding, 2 h; 100 = basal binding, no effect | coactivator binding (% of control), % at 25.6 µM | 1.3% of 86,000 active; in the data active = activity above about 200%;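 note: binding measured in presence of low estradiol as agonist stimulus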
ERa SRC1 inh = ER-alpha (human) coactivator binding inhibition. inhibition, % at 25.6 µM. TR-FRET ER-alpha LBD / SRC-1 peptide, estradiol-bound. AID 629. 1.7% of 86,000 active; in the data active = inhibition above about 50%
Smad3 inh = inhibitors of human Smad3 transcription factor binding | P84022 | TR-FRET Smad3/Dy647-FoxH1 peptide binding, europium anti-His | inhibition, % at 25 µM | 0.29% of 88,000 active;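 active = compounds that reduce the energy-transfer binding signal between the protein and its labelled peptide by more than half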
A number is an active result; 0 = inactive; - = no result shown; [ ] = dose if it differs, or a comment.

SMILES	ERb SRC1 inh	ERa SRC1 pot	ERa SRC1 inh	Smad3 inh
CS(=O)(=O)N1CCN(c2ccccc2NC(=O)Cc2ccc(Cl)cc2)CC1	0	948[fluorescence artefact?]	0	0
CN1C(=O)c2ccccc2C(C(=O)NCC2CCCO2)C1c1c[nH]c2ccccc12 (stereo unspecified)	80.9[fluorescence artefact?]	0	0	0
N=C(N)SCc1cccc(-c2nc3ccccc3c(=O)o2)c1	-	-	-	0
COC(=O)c1cc(CC(=O)c2ccc(O)cc2O)c(C)o1	0	0	0	0
CCC(CC)C(=O)NCCc1cc2cc(C)c(C)cc2[nH]c1=O	0	0	0	0
CC(C)CNC(=O)COC(=O)c1cncc(Br)c1	0	0	0	0
N#Cc1ccc(-c2cccnc2)nc1SCC(=O)Nc1sc2c(c1C#N)CCC2	66	0	85	0
CCn1c(SCC(=O)NCc2ccccc2)nc2c(c1=O)SC(C)C2 (stereo unspecified)	0	0	0	0
CN(C)CCN1C(=O)CC[C@@]2(C)C1=CC[C@H]1[C@H]2CC[C@@]2(C)[C@H]1CC[C@]2(C)O	-	-	-	0
c1coc(-c2nc(-c3ccco3)c(-c3ccco3)nc2-c2ccco2)c1	85.5[fluorescence artefact?]	0	87.0[fluorescence artefact?]	0
O=C(COC(=O)C(O)c1ccccc1)c1ccc2c(c1)OCCO2 (stereo unspecified)	0	421	0	0
CCOC(=O)c1c(N)sn(-c2ccccc2)c1=S	0	589.5[fluorescence artefact?]	0	0
CC1(C)CCCC2=C1CC1C(=O)N(O)C(=O)C1C2 (stereo unspecified)	89	0	0	0
CCCCOc1ccccc1C(=O)NCC(=O)O	0	0	0	0
COC(=O)c1ccccc1NC(=O)c1noc2c1CCC2	87.3	0	89.1[fluorescence artefact?]	0
CC1(C)Cc2nc3sc4c(SCC(=O)NCc5ccco5)ncnc4c3cc2CO1	0	289[fluorescence artefact?]	0	0
CCOC(=O)Cc1csc(SCC(=O)Nc2sc3c(c2C(N)=O)CCC3)n1	82[fluorescence artefact?]	0	92[fluorescence artefact?]	0
O=C(c1cccc(C(F)(F)F)c1)N1CCOC12CCN(c1ncc(C(F)(F)F)cc1Cl)CC2	0	0	0	0
O=C(Nc1ccccc1C(=O)O)c1cncc(Br)c1	0	0	0	0
COc1ccc(-n2c(SCC(=O)Nc3nccs3)nc3sc4c(c3c2=O)CCN(C)C4)cc1	0	0	51	0
CCOC(=O)c1cnc(-n2nc(C)cc2C)nc1NCCc1ccccc1	0	0	0	0
O=C(Nc1ccccc1N1CCOCC1)c1ccc2c(c1)C(=O)N(Cc1ccncc1)C2=O	0	0	63.1[fluorescence artefact?]	0
COc1ccc(C(=O)NCc2ccccn2)cc1	0	0	0	0
COc1ccc(-c2cc3nc(-c4ccccc4)cc(N4CCC5(CC4)OCCO5)n3n2)cc1	0	267[fluorescence artefact?]	0	0
CC(C)Cn1c(SCC(=O)c2ccc(Cl)s2)nnc1-c1ccco1	0	0	0	0
SMILES	ERb SRC1 inh	ERa SRC1 pot	ERa SRC1 inh	Smad3 inh
Cc1occc1C(=O)NCCCc1ccccc1	57.9	0	0	0
CN(Cc1ccccc1)Cn1ccnc1	-	-	-	0
CCOC(=O)Cc1csc(NC(=O)CC)n1	0	0	0	0
NC(=O)c1c(NC(=O)CSc2nnc(-c3ccco3)n2-c2ccccc2)sc2c1CCC2	82[fluorescence artefact?]	0	94[fluorescence artefact?]	0
O=C(COc1ncnc2c(Cl)cc(Cl)cc12)NCCC1=CCCCC1	0	0	0	0
CCOc1ccc(CNC(=O)CCCOc2cc(=O)n(C)c3ccccc23)cc1	0	0	0	0
CC1C/C(=N/O)C(C)CN1 (stereo unspecified)	0	0	0	0
O=S(=O)(O)c1ccc(NN(c2c(O)ccc3ccccc23)S(=O)(=O)O)cc1	-	-	-	98.5
O/N=C\c1cccn1-c1ccc(Br)cc1	0	0	0	0
C#CC[N+]1(CC#Cc2ccc(C#CC[N+]3(CC#C)CCOCC3)cc2)CCOCC1	60[fluorescence artefact?]	0	0	0
Cc1oc(-c2ccccc2)nc1C(=O)Nc1nccs1	0	0	52[fluorescence artefact?]	0
Cc1cccc(C(=O)Nc2cccc(C(=O)N3CCOCC3)c2)c1	0	239	0	0
CCOC(=O)/C=C1\SCC(=O)N1Cc1ccc(Br)cc1	0	0	0	0
Cc1ccc2nc(SCC(=O)Nc3cc(C)on3)[nH]c2c1	0	0	0	0
CCOC(=O)N1CCN(C(=O)C2CCN(S(=O)(=O)CC)CC2)CC1	0	238.2[fluorescence artefact?]	0	0
O=C(N1CCCC1)C12CCC3CC(CC(C3)C1)C2	0	0	0	0
CN(C)c1ccnc(N(Cc2ccccc2)Cc2ccccc2)c1C#N	0	0	0	0
COc1ccc(C(C)=O)cc1COC(=O)c1c(C)noc1C	0	0	0	0
O=C(Cn1c(=O)n(Cc2ccco2)c(=O)c2c3c(sc21)CCCCC3)Nc1ccccc1	80.2	0	73.3	0
CS(=O)(=O)N1CCN(c2ccccc2NC(=O)Cc2ccccc2)CC1	0	0	0	0
COc1cc(C2c3c(oc4ccccc4c3=O)C(=O)N2Cc2ccco2)ccc1O (stereo unspecified)	0	0	0	0
O=C(O)c1ccc(-n2nnnc2Oc2cccc3cccnc23)cc1	0	0	0	0
COc1ccc(-c2nnc(SCc3cc(C)ccc3C)n2N)cc1	0	0	0	0
COc1ccc(/C=C/C(O)=C2/C(=O)N(C)C3(C)CC2c2ccccc2O3)cc1 (stereo unspecified)	0	0	62.9	0
COc1nnc(-c2ccc(C(=O)N3C[C@@H]4C[C@H](C3)c3cccc(=O)n3C4)cc2)c2ccccc12	0	340.1	0	0
SMILES	ERb SRC1 inh	ERa SRC1 pot	ERa SRC1 inh	Smad3 inh
O=C(O)/C=C/c1c2ccc(=O)c(O)c-2oc2c(O)c(O)ccc12	-	-	-	0
NC(=O)NOC[C@@H]1NC(=O)NC1=O	-	-	-	0
Cc1nc2c(Br)cc(Br)cc2cc1O	0	0	0	0
COc1ccccc1N(C(C)=O)c1nc(C)cc(C)c1C#N	0	0	0	0
COc1ccc(CC(=O)Nc2ccc(-c3noc(-c4ccc(Cl)cc4)n3)cc2)cc1	0	0	66.3	0
COc1cc(C(=S)N2CCCC2)cc(OC)c1O	0	0	63.4[fluorescence artefact?]	0
c1ccc2c(c1)oc1c(NCc3ccc4c(c3)OCO4)ncnc12	0	377.8[fluorescence artefact?]	0	0
O=C(O)c1ccccc1C(=O)Nc1cc2c(cc1Br)-c1ccccc1C2=O	-	-	-	100.7
CN(Cc1cc(C(C)(C)C)cc(Br)c1O)Cc1cc(C(C)(C)C)cc(Br)c1O	-	-	-	96
CCCCNC(=O)C(Cc1ccccc1)NS(=O)(=O)c1ccc2c(c1)c(=O)n(C)c(=O)n2C (stereo unspecified)	0	0	85.5[fluorescence artefact?]	0
COC(=O)c1cc(NC(=O)c2ccc(Cn3cc(Cl)cn3)o2)cc(C(=O)OC)c1	0	0	58.0[fluorescence artefact?]	0
CCN1C(=O)CC(C(=O)NC)SC1=Nc1cc(Cl)c(O)c(Cl)c1 (stereo unspecified)	50.2[fluorescence artefact?]	0	0	0
Cc1cc(NC(=O)CSc2ccc(-c3nc4cc(C)c(C)cc4[nH]3)cn2)no1	0	242.8[fluorescence artefact?]	0	0
